Compound activity (PubChem BioAssay)
Rows were chosen to be rich in hits. Some 12% of all compounds tested hit in one or more screens of this group.
HP1b binding inh: HP1-beta chromodomain-methylated histone interaction inhibition. P83916. AlphaScreen HP1-beta / biotin-H3K9me3 peptide binding. Potency, µM (series often up to 114 µM), hits mostly inhibitors. actives 0.56% (n = 390,000). AID 540317; note: nearly all actives have a fitted effect of over 70% in size
Target sequence (P83916 whole entry, looked up): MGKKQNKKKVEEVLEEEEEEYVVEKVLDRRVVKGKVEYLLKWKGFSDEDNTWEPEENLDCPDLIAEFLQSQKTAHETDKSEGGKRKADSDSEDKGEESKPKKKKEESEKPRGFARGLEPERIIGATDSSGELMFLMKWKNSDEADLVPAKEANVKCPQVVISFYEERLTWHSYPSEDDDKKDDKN
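HP1-beta protein (50 nM final) preincubated 30 min at room temperature with biotinylated H3(1-18)K9me3 peptide (50 nM) in PBS pH 7.4, 0.01% Tween-20, then compound added for 30 min. AlphaScreen streptavidin donor/nickel chelate acceptor beads (10 ug/mL final), 30 min dark, luminescence read.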
Sfp PPTase inh: blocks B. subtilis Sfp PPTase activity; AID 1490; actives 3.5% (n = 310,000); Potency, µM, actives largely listed as inhibitors; Q9F4F7; Biochemical Sfp PPTase activity, qHTS;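 note: the enzyme is Sfp with the accession as filed and its product quenches rhodamine fluorescence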
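With Hepes-Na pH 7.6 buffer containing 10 mM MgCl2, Sfp (15 nM) modified BHQ-2-YbbR (12.5 uM) using rhodamine-CoA (5 uM). Two reads 30 minutes apart at 525/598 nm yielded each well's rate.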
L3MBTL1 inh: L3MBTL1 (human) inhibition; Q9Y468; AlphaScreen L3MBTL1–H3K9me1 peptide binding; Potency, µM (highest dose often 57.1 µM), actives largely listed as inhibitors; actives 0.66% (n = 230,000); note: nearly all actives have a fitted effect of over 60% in size
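L3MBTL1 (50 nM) pre-complexed 30 min with biotinylated H3(1-15)K9me1 peptide (75 nM), then compounds added for 30 min at room temperature; AlphaScreen streptavidin donor/nickel chelate acceptor beads (10 ug/mL final) read after 30 min dark incubation.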
JMJD2A Tudor inh: JMJD2A Tudor domain (human) inhibition; Potency, µM (titrated, usually from 114 µM), actives largely listed as inhibitors; AID 504339; O75164; AlphaScreen JMJD2A-Tudor / H3K4me3 peptide binding; actives 4.4% (n = 390,000); note: nearly all actives have a fitted effect of over 50% in size
G9a inh: G9a (human) methyltransferase inhibition; actives 8.8% (n = 350,000); G9a H3K9 monomethylation, AlphaScreen, 2 h; Potency, µM (series often up to 102 µM), usual class: inhibitors; Q96KQ7; note: nearly all actives have a fitted effect of over 75% in size
Target sequence (Q96KQ7 913-1193 limits assumed): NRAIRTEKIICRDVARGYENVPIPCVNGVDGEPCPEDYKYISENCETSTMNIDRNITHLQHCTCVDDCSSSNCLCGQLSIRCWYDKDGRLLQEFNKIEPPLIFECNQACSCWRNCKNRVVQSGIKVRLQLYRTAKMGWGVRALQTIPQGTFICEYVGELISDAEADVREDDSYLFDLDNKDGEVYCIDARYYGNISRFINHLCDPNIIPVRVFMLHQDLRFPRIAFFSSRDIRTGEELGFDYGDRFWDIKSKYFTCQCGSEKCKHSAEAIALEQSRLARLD
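Signal arises when biotinylated H3K9 peptide, once monomethylated, bridges streptavidin donor and antibody-captured acceptor beads. Enzyme at 20 nM was preincubated 15 min with test compounds; peptide 500 nM and SAM 20 uM then reacted for 2 h.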
BAZ2B inh: blocks human BAZ2B. Q9UIF8. AlphaScreen BAZ2B-H3K14Ac peptide displacement. Potency, µM (doses to about 114 µM), most hits filed as inhibitors. actives 4.4% (n = 360,000); note: nearly all actives have a fitted effect of over 60% in size
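Protein-peptide AlphaScreen: BAZ2B 50 nM, b-H3K14Ac 50 nM, 1x PBS pH 7.4 + 0.01% Tween-20. Preincubation 30 min RT; cpd 30 min RT (top 110 uM); beads 20 min RT, light-protected.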
Numbers stand for hits; i = inactive; ? = inconclusive; nt = no result given; ! = a repeat was not active; [ ] = another dose, or the depositor's remark. Calls come from the whole dose curve; as a rule, active = well fitted curve in the direction sought with a large enough effect; inconclusive = small, poorly fitted or top-dose-only effect, or another doubt; inactive = no such curve, though single readings can be large; an effect the other way counts as inactive or inconclusive.

SMILES	HP1b binding inh	Sfp PPTase inh	L3MBTL1 inh	JMJD2A Tudor inh	G9a inh	BAZ2B inh
CC(C)c1nnc(N2C(=O)C(O)=C(C(=O)c3cccs3)C2c2ccccc2)s1 (stereo unspecified)	i	?	i[11.4 µM]	i	25µM	79µM
CCOC(=O)NC(=O)COC(=O)c1cccc2ccccc12	i	i	i	i	i	i
COc1ccc(OC)c(CNC(=O)c2ccc(-c3nc(CSc4ccccc4)c(C)o3)cc2)c1	i	nt	nt	i	i	?
COc1cc(/C=N/Nc2nncn2N)ccc1OCc1c(C)no[n+]1[O-]	i	71µM	i	i	nt	i
Cc1ccccc1Nc1nc2ccccc2s1	i	i	i	i	i	i
CCN(CC)CCOCCOc1cc(C)c(Cl)c(C)c1	i	i	nt	i	i	i
COc1ccc(NS(=O)(=O)c2cc(NC(=O)c3cccnc3Cl)ccc2N2CCCC2)cc1	i	i	i	?	44.7µM	i
CC1(C)CC(=O)c2cc(-c3nc(-c4ccc(Cl)cc4)cs3)c(=O)n(-c3ccc(F)cc3)c2C1	i	nt	nt	i	?	i
CCOC(=O)c1[nH]c2cc(OC)c(OC)cc2c1N	i	44.7µM	nt	56.2µM	3.16µM	i
O=C1CC[C@H](C(=O)O)N1	nt	i	nt	nt	i	nt
CN1C(=O)c2oc3ccccc3c(=O)c2C1c1ccncc1 (stereo unspecified)	i	?	i	56.2µM	8.91µM	i
Cc1ccc(/C=N/NC(=O)c2cc(C3CC3)nc3ccccc23)o1	i	50µM	i	i	i	?
Cc1ccc(C2C=C(c3ccccc3)Nc3nc(NS(C)(=O)=O)nn32)cc1 (stereo unspecified)	i	nt	nt	i	20µM	i
CCOc1cc(C=C2C(=O)c3ccccc3C2=O)ccc1OCC(=O)Nc1ccc(C)cc1	i	i	i	i	i	i
CCOc1ccccc1N(CC)C(=O)c1cc2c(=O)n(CC)c3ccccc3c2s1	i	nt	nt	i	i	i
Cc1nn(-c2ccccn2)c2c1-c1nc(N3CCOCC3)ncc1CC2	i	45µM	i	i	?	i
Cc1ccccc1-n1c(SCc2c(C)noc2C)nnc1-c1cccnc1	i	?	i	i	40µM	i
Cc1c(C(=O)NCc2ccc(N(C)C)cc2)oc2c1-c1nn(Cc3cccc(Cl)c3)cc1CC2	i	nt	nt	i	i	i
C=CCNC(=S)NNC(=O)CSc1nc2ccccc2s1	i	i	i	i	28µM	i
Cc1ccc(S(=O)(=O)Nc2cc3c(cc2NCc2ccccc2)n(C)c(=O)n3C)cc1	?	nt	nt	?	15.8µM	i
CC(C)CCNc1c(-c2cccs2)nc2ccccn12	i	i	i	i	45µM	i
Cc1ccc(NC(=O)CN2CCCC2)cc1	i	i	i	i	nt	i
Cc1ccc(NC(=O)C(CC(C)C)NS(=O)(=O)c2ccc3c(c2)oc(=O)n3C)c(C)c1 (stereo unspecified)	i	nt	nt	i	i	i
Cc1ccc(S(=O)(=O)N(C)/N=C/C=C/c2ccccc2)cc1	i	i	i	i	35µM	i
Cc1cc(OCC(=O)Nc2ccc(C(=O)OC3CCCCC3)cc2)cc(C)c1Cl	i	nt	nt	i	i	i
Cc1ccccc1NC(=S)NC1CCCC1	i	i	i	i	i	i
O=C(O)CN1C(=O)/C(=C\c2cccc(OCc3ccc(Cl)cc3Cl)c2)SC1=S	?	79µM	i	50µM	nt	79µM
CC(C)C[C@@H]1NC(=O)[C@H](CO)NC(=O)c2cc([N+](=O)[O-])cc(I)c2OCC[C@@H](C(N)=O)NC1=O	i	i	i	i	40µM	i
